Laboratory results as given in PubChem BioAssay AID743279 (National Center for Advancing Translational Sciences (NCATS), 2014).
In all, about 360,000 compounds went through this assay and about 17,000 (4.7%) were called active. About 5% were inconclusive and are not listed. The entries come from a sample that favours actives as a whole. Unmarked numbers belong to inactive results. No stated cut-off is given here; in the data, active means activity change below about -50%; inconclusive means mostly about -30% to -49%; inactive means weaker than that.

assay: qHTS for Inhibitors of Inflammasome Signaling: IL-1-beta AlphaLISA Primary Screen; details: THP-1 LPS/ATP IL-1B secretion, 16 h; at 57.5 µM, hits give low values
In short: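 THP-1 cells pretreated 1 hr with compounds (up to 57.5 uM final), then stimulated with LPS (250 ng/mL final) plus ATP (1.25 mM final); secreted IL-1B measured by AlphaLISA after 16 hr, decreased signal indicating inhibition.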
On the % scale 0 is the no-effect control and ±100 the full control effect.

Question: For `CC(=O)Nc1ccc(C(=O)N(C2=NC(C)CS2)c2ccc(Cl)cc2)cc1` (stereo unspecified), which activity change is on record?
Answer: The activity change was “inactive”.

Question: With `Cc1cccc2sc(N(CCCN(C)C)C(=O)CCS(=O)(=O)c3ccccc3)nc12` as the compound, how does the activity change read?
Answer: The activity change was -96.3% (active).

Question: For `CCOc1ccccc1-c1cc(C(=O)N2CCOCC2)c2ccccc2n1`, which activity change is on record?
Answer: The activity change was -12%.

Question: For `CCOc1ccc(Br)cc1S(=O)(=O)Nc1cccc(S(=O)(=O)N(CC)CC)c1`, which activity change is on record?
Answer: Its activity change is -3.12%.

Question: With `CC(=O)N(Cc1cc(=O)[nH]c2ccccc12)c1ccc(C)cc1C` as the compound, how does the activity change read?
Answer: Its activity change is 1.3%.

Question: For `CCOC(=O)c1c(C)[nH]c(C)c1C(=O)COC(=O)/C=C/c1cccc([N+](=O)[O-])c1`, which activity change is on record?
Answer: Its activity change is -15%.

Question: Which activity change does the source give for `Nn1c(SCC(=O)Nc2nccs2)nncc1=O` here?
Answer: Its activity change is 9.24%.

Question: With `Cc1cccc(N2CCN(C(=O)c3cccc(N4C(=O)C5C6C=CC(C6)C5C4=O)c3)CC2)c1C` (stereo unspecified) as the compound, how does the activity change read?
Answer: Its activity change is -52.9% (active).

Question: With `O=C(C(Cl)Cl)N1CCN(c2ccccn2)CC1` as the compound, how does the activity change read?
Answer: The activity change was 1.16%.

Question: For `CCc1cccc(CC)c1N1C(=O)CC(Sc2ccccc2N)C1=O` (stereo unspecified), which activity change is on record?
Answer: Its activity change is 17.8%.

Question: For `O=[N+]([O-])c1ccc(N2CCN(c3ccc(F)cc3)CC2)cn1`, which activity change is on record?
Answer: Its activity change is -1.6%.

Question: Which activity change does the source give for `CCN(Cc1ccncc1)C(=S)Nc1ccccc1C` here?
Answer: The activity change was 9.34%.

Question: Which activity change does the source give for `Cc1ccc(C(=O)/C=C/c2c(C)nn(-c3ccccc3)c2Cl)cc1` here?
Answer: The activity change was -95% (active).

Question: For `CCn1c2ccccc2c2cc(NC(=O)COC(=O)c3ccccc3Br)ccc21`, which activity change is on record?
Answer: Its activity change is -18.9%.

Question: For `CCc1ccc(/C=C2\SC(N3CCOCC3)=NC2=O)cc1`, which activity change is on record?
Answer: The activity change was -62.4% (active).

Question: With `Cn1cc([N+](=O)[O-])c(C(=O)Nc2ccc3c(c2)OCCO3)n1` as the compound, how does the activity change read?
Answer: Its activity change is -66.8% (active).

Question: Which activity change does the source give for `COc1ccc(OC)c(NC(=O)C2CCCN2S(=O)(=O)c2ccc3c(c2)CC(C)N3C(C)=O)c1` (stereo unspecified) here?
Answer: Its activity change is 11.5%.

Question: With `COc1cccc2cc(C(=O)NCc3ccc(C)cc3)c(=N)oc12` as the compound, how does the activity change read?
Answer: The activity change was -59.4% (active).

Question: Which activity change does the source give for `COc1ccc(CN2CCC(C)(Oc3cccc(F)c3)C2)c2ccccc12` (stereo unspecified) here?
Answer: The activity change was 6.61%.

Question: For `O=C(Cn1cc(C(F)(F)F)ccc1=O)Nc1ccc2c(c1)OCCO2`, which activity change is on record?
Answer: The activity change was -6.35%.

Question: For `CCCS(=O)(=O)C(=C1Nc2ccccc2N1)S(=O)(=O)CCC`, which activity change is on record?
Answer: Its activity change is 3.44%.

Question: Which activity change does the source give for `Cc1ccc(NC(=O)C(C)OC(=O)C2CC3CCCC(C2)C3=O)cc1S(=O)(=O)N1CCOCC1` (stereo unspecified) here?
Answer: The activity change was 21%.

Question: With `Cc1nc(N2CCN(c3ccccn3)CC2)c2c(C)c(C(=O)Nc3ccc(F)c(Cl)c3)sc2n1` as the compound, how does the activity change read?
Answer: Its activity change is -58.3% (active).

Question: Which activity change does the source give for `CCCN(C(=O)COC(=O)CNS(=O)(=O)c1ccc(NC(C)=O)cc1)C1CCS(=O)(=O)C1` (stereo unspecified) here?
Answer: The activity change was 14.5%.

Question: Which activity change does the source give for `O=C(CCN1C(=O)c2ccccc2C1=O)NCCN1CCOCC1` here?
Answer: The activity change was -5.01%.

Question: Which activity change does the source give for `CCCCN(Cc1ccccc1)C(=O)C1CCN(Cc2sccc2C)CC1` here?
Answer: Its activity change is -20.5%.

Question: With `CNC(=S)N/N=C/c1cn(Cc2ccc(C)cc2)c2ccccc12` as the compound, how does the activity change read?
Answer: Its activity change is -7.55%.

Question: For `COc1ccc(/C=C(\NC(=O)c2ccc(OC)c(OC)c2)C(=O)NCCc2c[nH]c3ccccc23)cc1`, which activity change is on record?
Answer: The activity change was -11.1%.

Question: Which activity change does the source give for `Nc1nnc(SCCN2C(=O)c3ccccc3S2(=O)=O)s1` here?
Answer: Its activity change is 10.6%.

Question: For `COCCCN(C(=O)Cn1ncc2c(=O)oc3ccc(C)cc3c21)C(C)c1ccncc1` (stereo unspecified), which activity change is on record?
Answer: The activity change was 7.95%.

Question: For `NC1=NC(=O)S/C1=C\c1ccc(O)cc1`, which activity change is on record?
Answer: The activity change was -9.74%.

Question: With `Cc1ccc2nc(SCc3nnc(-c4ccccc4[N+](=O)[O-])o3)c(C#N)cc2c1` as the compound, how does the activity change read?
Answer: Its activity change is 24.6%.

Question: With `COC(=O)C[C@@H]1C=C[C@@H](NC(=O)c2cccnc2)[C@@H](CO)O1` as the compound, how does the activity change read?
Answer: The activity change was 2.57%.

Question: For `COc1ccc(Cl)cc1-c1cc(C(=O)Nc2cc(OC)c(OC)c(OC)c2)[nH]n1`, which activity change is on record?
Answer: Its activity change is -10.3%.

Question: With `Cc1onc(-c2c(F)cccc2Cl)c1C(=O)Nc1cccc(S(=O)(=O)N2CCCCC2)c1` as the compound, how does the activity change read?
Answer: Its activity change is -19.9%.

Question: Which activity change does the source give for `Cc1ccc(NC(=O)Cn2sc3ccccc3c2=O)cc1` here?
Answer: The activity change was -108% (active).

Question: With `CCNC(=O)CN(c1ccc(C)cc1)S(=O)(=O)c1ccc(SC)cc1` as the compound, how does the activity change read?
Answer: The activity change was -55.3% (active).

Question: For `CCN(CC)CCn1c2ccc(Cl)cc2c2nc(C)sc21`, which activity change is on record?
Answer: The activity change was -29.9%.

Question: Which activity change does the source give for `CN(O)C(=S)c1ccccc1` here?
Answer: The activity change was -116% (active).

Question: With `Cc1ccccc1S(=O)(=O)NC(=O)C1(C)CCN1C(=O)C1(c2ccccc2)CCCC1` (stereo unspecified) as the compound, how does the activity change read?
Answer: Its activity change is 31.4%.

Question: Which activity change does the source give for `CC1(C)CN(CCc2ccccc2)C(=O)[C@H]1CC(=O)Nc1ccc(Br)cc1` here?
Answer: The activity change was 0%.

Question: Which activity change does the source give for `Cc1[nH]c2ccccc2c1C(=O)c1cc([C@H](NC(=O)OC(C)(C)C)C(C)C)sc1N` here?
Answer: The activity change was -6.92%.

Question: Which activity change does the source give for `COc1cc(NC(=O)CSc2ccc(-c3cccnc3)nn2)cc(OC)c1` here?
Answer: The activity change was -13.8%.

Question: Which activity change does the source give for `O=C(NCc1ccccc1)C1C(=O)N(Cc2ccccc2)C(=O)C1C1(O)CCCC1` (stereo unspecified) here?
Answer: The activity change was -0.107%.

Question: For `CCOC(=O)N1CCN(C(=O)C2CC(c3ccc(F)cc3)=NO2)CC1` (stereo unspecified), which activity change is on record?
Answer: The activity change was -3.7%.

Question: With `CNN/C(N=Cc1ccc([N+](=O)[O-])s1)=N\S(=O)(=O)c1cc(C)c(Cl)cc1SCc1ccccc1` as the compound, how does the activity change read?
Answer: Its activity change is -7.5%.

Question: For `COc1ccc(-c2cc(C(=O)NCCCN3CCCC3=O)c3ccccc3n2)cc1OC`, which activity change is on record?
Answer: Its activity change is 0%.

Question: For `CCCc1nc2c3ccccc3ccn2c1Cc1ccccc1C(F)(F)F`, which activity change is on record?
Answer: The activity change was 17.7%.

Question: For `Cc1ccc2sc(N(CCN(C)C)C(=O)/C=C/c3cccs3)nc2c1C`, which activity change is on record?
Answer: The activity change was 6.57%.

Question: Which activity change does the source give for `CC1CCCCC1NC(=O)CO/N=C/c1ccc(OC(F)F)cc1` (stereo unspecified) here?
Answer: The activity change was -0.145%.

Question: For `COc1cccc(CN(C)CC2CCCN(CCc3ccc(Cl)cc3)C2)c1OC` (stereo unspecified), which activity change is on record?
Answer: Its activity change is -90.5% (active).

Question: Which activity change does the source give for `COc1ccc(S(=O)(=O)N(C)C[C@H]2OCc3cnnn3CCCC(=O)N([C@H](C)CO)C[C@H]2C)cc1` here?
Answer: Its activity change is -20%.

Question: For `O=C(CSc1nc(Nc2ccccc2)nc(N2CCOCC2)n1)Nc1cc(Cl)ccc1O`, which activity change is on record?
Answer: Its activity change is -58.1% (active).

Question: Which activity change does the source give for `CSCCC(NS(=O)(=O)c1ccc(C)cc1)C(=O)NCCc1c[nH]c2ccccc12` (stereo unspecified) here?
Answer: Its activity change is -1.87%.

Question: Which activity change does the source give for `COc1ccc(CCn2c(=N)c(C(=O)NCc3ccco3)cc3c(=O)n4cccc(C)c4nc32)cc1` here?
Answer: Its activity change is -53.7% (active).

Question: Which activity change does the source give for `OC[C@@H]1CN(Cc2ccc(F)cc2)C[C@H](n2cnc3c(NC4CCCC4)ncnc32)O1` here?
Answer: Its activity change is 0%.
